Results filed as inconclusive are left out. The list shows a part of the results. Activity calls are given as the source filed them. Unless noted, calls follow the shape of the dose curve; as a rule, active = well fitted curve in the direction sought with a large enough effect; inconclusive = small, poorly fitted or top-dose-only effect, or another doubt; inactive = no such curve, though single readings can be large; an effect the other way counts as inactive or inconclusive.
Experiments:
[1] = Viability counterscreen for agonist of constitutive androstane receptor (CAR) against the NCATS DSHEA and TCM libraries (AID 1794838); conditions: HepG2 cell viability counterscreen, CAR agonist assay; series mostly up to 40 µM; also: 0% is about no effect
Outline: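 Cell viability, from CellTiter-Fluor fluorescence (405/540 nm), was scored after a 24 h, 37C exposure of HepG2 cells carrying CYP2B6 reporter and hCAR to test substances in presence of 0.75 uM PK11195.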

[2] = biological target: Nuclear receptor subfamily 1 group I member 3 (Homo sapiens) (UniProt Q14994); assay: Primary qHTS for agonist of constitutive androstane receptor (CAR) against the NCATS DSHEA and TCM libraries (AID 1794839); conditions: CAR agonist reporter cells, qHTS luminescence; Potency: CAR antagonist co-added at 0.75 µM unless noted; series mostly up to 40 µM;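 also: HepG2 cells expressing human CAR with a CYP2B6 reporter plus PK11195 antagonist; 0% is about no effect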
Nuclear receptor subfamily 1 group I member 3 (Homo sapiens), sequence (Q14994 whole entry, looked up): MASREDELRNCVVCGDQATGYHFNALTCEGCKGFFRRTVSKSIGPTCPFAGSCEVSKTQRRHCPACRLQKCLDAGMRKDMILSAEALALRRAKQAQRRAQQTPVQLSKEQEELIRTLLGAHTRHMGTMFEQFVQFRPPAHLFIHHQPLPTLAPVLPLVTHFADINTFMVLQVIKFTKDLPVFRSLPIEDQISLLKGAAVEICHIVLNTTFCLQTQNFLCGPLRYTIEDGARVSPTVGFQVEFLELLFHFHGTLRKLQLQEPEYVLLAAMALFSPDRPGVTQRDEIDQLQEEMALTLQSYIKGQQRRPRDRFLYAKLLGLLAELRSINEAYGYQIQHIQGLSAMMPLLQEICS
Outline: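 Agonist mode in presence of hCAR antagonist PK11195 (0.75 µM final): test substances, 24 h, 37 °C, on HepG2-CYP2B6-hCAR cells. Same-well readouts: fluorescence viability, then ONE-Glo luminescence; CITCO as reference agonist.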

[3] = HepG2 viability counterscreen (readout 2: ATP content) against the NCATS DSHEA and TCM libraries (AID 1794840); conditions: ATP content luminescence; series mostly up to 27.3 µM;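 also: HepG2 cells exposed to substances for about 24 h; 0% is about no effect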
Outline: (§1)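 Readout 1: cellular protease activity, GF-AFC substrate (25 uM final, 30 min, fluorescence 380/510 nm). Readout 2: ATP content by CellTiter-Glo luminescence after 30 min at RT. Both follow ~24 h exposure of HepG2 cells (1,000/well) to substances.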

[4] = HepG2 viability counterscreen (readout 1: protease activity) against the NCATS DSHEA and TCM libraries (AID 1794841); conditions: qHTS concentration series; series mostly up to 27.3 µM;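 also: cells exposed to compounds for about 24 h before the protease read; 0% is about no effect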
Outline: as §1

[5] = biological target: Cytochrome P450 2D6 (Homo sapiens) (UniProt P10635); assay: qHTS for inhibitors of CYP2D6 against the NCATS DSHEA and TCM libraries (AID 1919972); conditions: CYP2D6 enzymatic inhibition, luminescence qHTS; series mostly up to 34.1 µM; also: % is scaled to controls: 0 for no effect and ±100 for the full control effect
Cytochrome P450 2D6 (Homo sapiens), sequence (P10635 whole entry, looked up): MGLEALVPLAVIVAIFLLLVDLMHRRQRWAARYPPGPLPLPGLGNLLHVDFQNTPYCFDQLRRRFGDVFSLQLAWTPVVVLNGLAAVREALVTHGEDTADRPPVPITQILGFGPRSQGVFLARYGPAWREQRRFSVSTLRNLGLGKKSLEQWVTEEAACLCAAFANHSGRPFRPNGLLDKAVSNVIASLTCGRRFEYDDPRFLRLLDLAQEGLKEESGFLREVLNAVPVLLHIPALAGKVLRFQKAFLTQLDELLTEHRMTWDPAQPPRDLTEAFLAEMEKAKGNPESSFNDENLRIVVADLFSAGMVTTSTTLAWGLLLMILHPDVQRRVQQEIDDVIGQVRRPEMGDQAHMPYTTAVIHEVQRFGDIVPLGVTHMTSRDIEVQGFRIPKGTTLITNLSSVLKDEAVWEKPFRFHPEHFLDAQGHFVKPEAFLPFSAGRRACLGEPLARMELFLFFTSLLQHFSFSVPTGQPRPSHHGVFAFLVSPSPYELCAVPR
Outline: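 qHTS, concentration–response format with most substances from 19.5 nM. CYP2D6 + pro-luciferin substrate, 15 min with compound, then 1x NADPH regen, 30–45 min RT dark. Glo detection 30 min, luminescence. Quinidine control.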

[6] = biological target: Cytochrome P450 2C9 (Homo sapiens) (UniProt P11712); assay: qHTS for inhibitors of CYP2C9 against the NCATS DSHEA and TCM libraries (AID 1919973); conditions: recombinant CYP2C9 enzyme activity, luminescence; series mostly up to 34.1 µM;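 also: luminogenic pro-luciferin CYP2C9 substrate turned into luciferin with NADPH regeneration; % is scaled to controls: 0 for no effect and ±100 for the full control effect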
Cytochrome P450 2C9 (Homo sapiens), sequence (P11712 whole entry, looked up): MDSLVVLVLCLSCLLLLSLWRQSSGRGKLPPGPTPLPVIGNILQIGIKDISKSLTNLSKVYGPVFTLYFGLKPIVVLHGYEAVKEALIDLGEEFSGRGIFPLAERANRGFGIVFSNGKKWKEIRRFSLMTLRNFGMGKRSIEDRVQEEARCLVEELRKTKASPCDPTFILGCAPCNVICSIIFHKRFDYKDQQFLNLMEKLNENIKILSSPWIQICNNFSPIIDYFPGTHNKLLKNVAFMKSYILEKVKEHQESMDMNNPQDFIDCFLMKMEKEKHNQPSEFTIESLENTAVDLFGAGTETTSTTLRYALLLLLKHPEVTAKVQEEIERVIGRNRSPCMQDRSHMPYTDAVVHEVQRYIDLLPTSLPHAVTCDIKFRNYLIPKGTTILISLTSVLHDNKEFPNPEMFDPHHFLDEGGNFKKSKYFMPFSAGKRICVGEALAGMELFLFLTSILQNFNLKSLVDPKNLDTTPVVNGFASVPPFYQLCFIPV
Outline: (§2)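 Substances were tested against enzyme with a pro-luciferin substrate; minus-enzyme wells served as background. After NADPH-initiated oxidation (30-45 min, RT), light was generated with P450-Glo reagent.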

[7] = biological target: Cytochrome P450 2C19 (Homo sapiens) (UniProt P33261); assay: qHTS for inhibitors of CYP2C19 against the NCATS DSHEA and TCM libraries (AID 1919974); conditions: CYP2C19 enzyme inhibition, luminescence qHTS; series mostly up to 34.1 µM;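 also: luminescence from luciferin released by CYP2C19 oxidation of a pro-luciferin substrate; % is scaled to controls: 0 for no effect and ±100 for the full control effect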
Cytochrome P450 2C19 (Homo sapiens), sequence (P33261 whole entry, looked up): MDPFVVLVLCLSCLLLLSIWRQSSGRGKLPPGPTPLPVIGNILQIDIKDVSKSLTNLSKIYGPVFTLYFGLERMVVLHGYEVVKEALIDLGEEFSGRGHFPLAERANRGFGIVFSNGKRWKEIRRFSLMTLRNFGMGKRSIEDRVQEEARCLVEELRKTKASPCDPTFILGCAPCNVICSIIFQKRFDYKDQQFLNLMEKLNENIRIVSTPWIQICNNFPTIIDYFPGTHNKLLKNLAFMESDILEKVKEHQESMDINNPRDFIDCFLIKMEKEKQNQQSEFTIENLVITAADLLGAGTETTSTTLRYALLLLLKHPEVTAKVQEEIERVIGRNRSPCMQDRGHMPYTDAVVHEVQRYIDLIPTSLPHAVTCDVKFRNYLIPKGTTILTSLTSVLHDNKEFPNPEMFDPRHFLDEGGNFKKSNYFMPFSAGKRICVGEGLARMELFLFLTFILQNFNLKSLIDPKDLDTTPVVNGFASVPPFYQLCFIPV
Outline: as §2

[8] = KB-3-1 P-gp reporter qHTS against the NCATS DSHEA and TCM libraries (AID 1919975); conditions: KB-3-1 parental cells, CellTiter-Glo luminescence viability, 72 h; series mostly up to 26.1 µM; also: 0% is about no effect
Outline: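 Cell viability by CellTiter-Glo luminescence following ~72 h compound exposure (concentration-response). Uses parental, non-P-gp-overexpressing KB-3-1 line, 500 cells/well in DMEM/10% FBS, attached ~4 h before dosing.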

[9] = KB-8-5-11 P-gp reporter qHTS against the NCATS DSHEA and TCM libraries (AID 1919977); conditions: KB-8-5-11 cells; series mostly up to 26.1 µM; also: 0% is about no effect
Outline: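 CellTiter-Glo luminescence measured viability after ~72 h exposure (37C, 5% CO2) of KB-8-5-11 cervical adenocarcinoma cells overexpressing P-gp. Colchicine was omitted during assay. Substances were tested as titrations.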

[10] = qHTS Counterscreen for compound interference against the NCATS DSHEA and TCM libraries (AID 1919978); conditions: firefly luciferase detection reagent interference, luminescence;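 also: compounds preincubated with 1 µM D-luciferin or buffer before detection reagent; % of control where 0% means no effect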
Outline: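 With 1 uM D-luciferin or phosphate buffer only, compounds at final 19.5 nM–39.8 uM were incubated for 15 min at room temperature. Luciferase detection reagent was then added, and luminescence was measured after a further 30 min at room temperature.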

[11] = Dual reporter qHTS for agonist of Pregnane X Receptor (hPXR) against the NCATS DSHEA and TCM libraries: Fluorescence readout (AID 1920058); conditions: PXR dual reporter cells; series mostly up to 40 µM; also: 0% is about no effect
Outline: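 Fluorescence read-out for cell viability: CellTiter-Fluor, 1 h at 37 °C, Ex/Em 405/540 nm. This followed ~24 h treatment of hPXR-Luc HepG2 cells with substances in agonist mode.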

[12] = biological target: Nuclear receptor subfamily 1 group I member 2 (Homo sapiens) (UniProt O75469); assay: Dual reporter qHTS for agonist of Pregnane X Receptor (hPXR) against the NCATS DSHEA and TCM libraries: Luminescence readout (AID 1920059); conditions: hPXR dual reporter cells, luciferase luminescence agonist; series mostly up to 40 µM; also: 0% is about no effect
Nuclear receptor subfamily 1 group I member 2 (Homo sapiens), sequence (O75469 whole entry, looked up): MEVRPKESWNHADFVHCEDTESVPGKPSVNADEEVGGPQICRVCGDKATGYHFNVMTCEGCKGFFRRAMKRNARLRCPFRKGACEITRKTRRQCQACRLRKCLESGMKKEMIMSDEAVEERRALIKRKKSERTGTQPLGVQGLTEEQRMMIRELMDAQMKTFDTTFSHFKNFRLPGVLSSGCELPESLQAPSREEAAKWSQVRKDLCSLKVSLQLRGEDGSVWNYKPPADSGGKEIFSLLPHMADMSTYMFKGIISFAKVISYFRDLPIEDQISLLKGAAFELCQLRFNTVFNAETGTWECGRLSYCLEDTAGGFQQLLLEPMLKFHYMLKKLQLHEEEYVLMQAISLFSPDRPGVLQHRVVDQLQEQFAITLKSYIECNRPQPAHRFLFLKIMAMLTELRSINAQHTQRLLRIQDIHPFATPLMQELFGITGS
Outline: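 hPXR-LucHepG2 cells in phenol red-free DMEM with 5% charcoal-stripped FBS, 2000 cells/well, attached 5 h, then exposed 24 h at 37C to compounds; rifampicin as positive agonist control (2.8 nM–92 uM). Luciferase luminescence read.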

[13] = biological target: Nuclear receptor subfamily 1 group I member 2 (Homo sapiens) (UniProt O75469); assay: Dual reporter qHTS for antagonist of Pregnane X Receptor (hPXR) against the NCATS DSHEA and TCM libraries: Luminescence Readout (AID 1920060); conditions: hPXR dual reporter cells, luciferase luminescence, antagonist mode; series mostly up to 40 µM; also: 0% is about no effect
Outline: (§3)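 Rifampicin-stimulated (2 uM final) hPXR-luciferase HepG2 cells were treated for 24 h with DSNP/TCM substances. Viability came from CellTiter-Fluor fluorescence, reporter activity from ONE-Glo luminescence.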

[14] = Dual reporter qHTS for antagonist of Pregnane X Receptor (hPXR) against the NCATS DSHEA and TCM libraries: Fluorescence Readout (AID 1920061); conditions: PXR dual reporter cells, antagonist mode; series mostly up to 40 µM; also: 0% is about no effect
Outline: as §3

[15] = Cell Viability - LYMP2-003 (AID 965); conditions: LYMP2-003 lymphoblastoid cell viability; series mostly up to 92.2 µM;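 also: cells exposed to compounds for 24 h before reading; 0% = DMSO only and full effect = 92 µM tetraoctylammonium bromide; nearly all actives have a fitted effect of over 50% in size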
Outline: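 CellTiter-Glo luminescence quantified ATP loss after 24 h compound treatment of LYMP2-003 lymphoblastoid cells at 37 C. Titration series were fitted with the standard Hill equation to give AC50.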

[16] = biological target: Bile acid receptor (Homo sapiens) (UniProt Q96RI1); assay: qHTS assay for small molecule antagonists of farnesoid X receptor signaling (AID 588526; calls by dose curve; also: % is scaled to controls: 0 for no effect and ±100 for the full control effect); conditions: HEK293T FXR-UAS-bla, beta-lactamase ratio, antagonist mode; series mostly up to 76.7 µM
Bile acid receptor (Homo sapiens), sequence (Q96RI1 whole entry, looked up): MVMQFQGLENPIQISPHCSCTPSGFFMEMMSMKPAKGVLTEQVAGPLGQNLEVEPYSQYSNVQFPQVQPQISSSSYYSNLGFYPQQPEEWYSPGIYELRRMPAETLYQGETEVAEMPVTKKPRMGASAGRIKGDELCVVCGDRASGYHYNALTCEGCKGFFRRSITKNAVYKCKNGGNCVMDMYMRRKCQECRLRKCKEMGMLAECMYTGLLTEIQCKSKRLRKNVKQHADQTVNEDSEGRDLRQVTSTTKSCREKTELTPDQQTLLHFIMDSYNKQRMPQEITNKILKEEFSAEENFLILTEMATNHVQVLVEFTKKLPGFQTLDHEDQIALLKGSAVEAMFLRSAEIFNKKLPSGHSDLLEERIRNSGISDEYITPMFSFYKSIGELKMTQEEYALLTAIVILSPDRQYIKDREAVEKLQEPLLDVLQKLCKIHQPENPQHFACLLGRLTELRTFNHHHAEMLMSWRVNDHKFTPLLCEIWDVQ
Outline: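 Concentration-response titrations were fitted to the Hill equation for half-maximal inhibition and maximal response, with data normalised to 50 uM chenodeoxycholic acid and DMSO control wells. Cells: FXR-UAS-bla HEK293T, dialyzed FBS.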

[17] = Counterscreen for APE1 Inhibitors: Fluorescent Dye Displacement Assay (AID 2564); conditions: DNA fluorescent dye displacement counterscreen, fluorescence; series mostly up to 28.5 µM;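 also: loss of thiazole orange fluorescence as the dye is displaced from duplex DNA; 0% = ThO with dsDNA and no compound and -100% = ThO without dsDNA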
Outline: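 Loss of Thiazole Orange fluorescence marks promiscuous DNA binders. The dye (250 nM) is mixed with 50 nM abasic-site dsDNA in pH7.5 Tris buffer containing MgCl2, then compounds are added and emission is read once.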

[18] = biological target: Endonuclease 4 (Escherichia coli (strain K12)) (UniProt P0A6C1); assay: Counterscreen for APE1 Inhibitors: qHTS Assay for Inhibitors of Endonuclease IV (AID 2565);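 also: plate controls were uninhibited enzyme wells for no effect and no enzyme buffer wells for full effect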; conditions: E. coli Endo IV, fluorogenic AP-site DNA cleavage; series mostly up to 27.1 µM
Outline: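 Measured as reaction progress, the fluorescence gain between first and third kinetic reads after adding 50 nM TAMRA/BHQ-2 THF duplex to 2 nM enzyme preincubated 15 min with compound; 2 mM MgCl2, pH 7.5.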

[19] = biological target: DNA repair nuclease/redox regulator APEX1 (Homo sapiens) (UniProt P27695); assay: Confirmation qHTS Assay for Inhibitors of the Human Apurinic/apyrimidinic Endonuclease 1 (APE1) (AID 2572); conditions: purified APE1, fluorogenic abasic-site DNA cleavage; series mostly up to 24.4 µM;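 also: fluorescence gain from purified APE1 cutting a TAMRA/BHQ-2 THF abasic duplex; % is scaled to controls: 0 for no effect and ±100 for the full control effect; nearly all actives have a fitted effect of over 30% in size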
DNA repair nuclease/redox regulator APEX1 (Homo sapiens), sequence (P27695 whole entry, looked up): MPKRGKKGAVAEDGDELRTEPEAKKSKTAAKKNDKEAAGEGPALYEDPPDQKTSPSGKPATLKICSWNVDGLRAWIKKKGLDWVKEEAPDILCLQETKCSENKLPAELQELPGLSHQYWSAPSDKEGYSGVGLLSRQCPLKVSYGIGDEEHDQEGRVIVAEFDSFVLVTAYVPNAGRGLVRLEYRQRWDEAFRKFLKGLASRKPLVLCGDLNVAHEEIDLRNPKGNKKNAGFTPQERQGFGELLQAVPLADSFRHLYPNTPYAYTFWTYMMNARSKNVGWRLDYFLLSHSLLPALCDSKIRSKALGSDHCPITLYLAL
Outline: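 APE1 endonuclease activity was assessed as fluorescence released when the enzyme nicked a quenched abasic-site duplex (50 nM final). Compounds were preincubated with enzyme 15 min at room temperature before substrate addition.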

[20] = biological target: DNA repair nuclease/redox regulator APEX1 (Homo sapiens) (UniProt P27695); assay: qHTS FP-Based Assay for Inhibitors of the Human Apurinic/apyrimidinic Endonuclease 1 (APE1) (AID 2573); conditions: APE1 binding to TAMRA-labelled double-stranded DNA, fluorescence polarization displacement; series mostly up to 28.5 µM; also: % is scaled to controls: 0 for no effect and ±100 for the full control effect

C=CCc1ccc2c(c1)OCO2
inactive: outcome [1] | Potency [2] | outcome [3] | outcome [4] | Potency [5] | Potency [6] | Potency [7] | outcome [8] | Potency [9] | max response [10] 0.591% | outcome [11] | Potency [12] | outcome [13] | outcome [14]

CNC(=O)O/N=C/C(C)(C)SC
inactive: Potency [15] | outcome [16]

CCNC[C@H](O)c1cccc(O)c1
inactive: outcome [17] | outcome [18] | outcome [19] | outcome [20]

Reference: PubChem BioAssay (NCATS)
